In the library only some 7.3% were active in any assay of this set; here they are far more common.
FMDV inh: High Throughput Screening for Foot and Mouth Disease Virus Antivirals. AID 1159524, 2015. Potency, µM (series often up to 57.9 µM), actives largely listed as inhibitors. hit rate 1.2% among 410,000. FMDV antiviral cell-based qHTS; calls by dose curve; tested in HEK293T cells; also: read-out not given here; nearly all actives have a fitted effect of over 45% in size
VACV mCherry inh: qHTS for Stage-Specific Inhibitors of Vaccinia Orthopoxvirus: mCherry Reporter Primary qHTS; Vaccinia virus mCherry reporter infection, fluorescence; Potency, µM (top dose mostly 36.5 µM), hits mostly inhibitors; hit rate 0.63% among 310,000; AID 720579, 2013; calls by dose curve; tested in A549 cells; also: nearly all actives have a fitted effect of over 35% in size
HCMV inh: qHTS Assay for inhibitors of the human cytomegalovirus (HCMV). HFF cells, HCMV-luciferase reporter, 72 h; active compounds read low. hit rate 4.5% among 410,000. activity change, negative = inhibition, % at 57.5 µM; in the data active = activity change below about -60%; inconclusive = no clear call, values can overlap the other calls; inactive = above about -39%
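Luciferase read-out from HCMV-luciferase-infected HFFs (MOI 1 PFU/cell) 72 h post infection at 37C; compounds added after 16 h cell attachment; activity normalized between buffer-only basal and Salinomycin (10uM) inhibitor controls.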
VACV Venus inh: qHTS for Stage-Specific Inhibitors of Vaccinia Orthopoxvirus: Venus Reporter Primary qHTS. hit rate 0.46% among 330,000. Vaccinia virus Venus reporter expression, fluorescence. Potency, µM (doses to about 36.5 µM), most hits filed as inhibitors; calls by dose curve; tested in A549 cells; also: nearly all actives have a fitted effect of over 30% in size
HCV inh: qHTS Assay for Inhibitors of Hepatitis C Virus (HCV) | Huh7.5.1 HCVcc-Cre infection, luciferase reporter, 44 h | Potency, µM (doses to about 41.8 µM), most hits filed as inhibitors | hit rate 3.4% among 340,000; active = well fitted inhibition curve with a large enough effect; inconclusive = small, poorly fitted or top-dose-only effect, or another doubt; inactive = no such curve, though single readings can be large or run the other way
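After 44 h co-culture of compound, cells and HCVcc-Cre (~0.5 moi), substrate is added for 15 min at room temperature and luciferase measured over 15 sec. Cells were seeded at 1,000/well and pre-cultured 4 h.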
Large screens that a line does not name were inactive; ! = repeats disagree.

CCOc1cccc(C2c3[nH]c4ccccc4c3CCN2C(=O)CCC2CCCC2)c1 (centres undefined)	none (no result: HCV inh)
COc1ccc(S(=O)(=O)Nc2cc3c(cc2C(C)=O)OCO3)cc1	HCV inh inconclusive (no result: VACV mCherry inh, VACV Venus inh)
Cc1cc(C)c(S(=O)(=O)NCCc2csc3nc(-c4ccc(Cl)cc4)nn23)c(C)c1	HCMV inh -66 (no result: HCV inh)
CCCCC(CC)COP(=O)(OCC(CC)CCCC)OCC(CC)CCCC (centres undefined)	VACV mCherry inh 2.5µM, VACV Venus inh inconclusive
CCOC(=O)c1c(-c2ccccc2)csc1NC(=O)CSc1nncs1	FMDV inh inconclusive, VACV mCherry inh inconclusive, VACV Venus inh inconclusive, HCV inh inconclusive
O=c1c2cn[nH]c2nc(SCc2cc(=O)n3cc(Br)ccc3n2)n1-c1ccc(Br)cc1	VACV mCherry inh inconclusive, HCMV inh -72, VACV Venus inh inconclusive, HCV inh inconclusive
CCOC(=O)c1c(-c2ccccc2)csc1NC(=O)CSc1ccccc1	none
O=S(=O)(NCCc1csc2nc(-c3ccccc3)nn12)c1ccc(Oc2ccccc2)cc1	HCMV inh -67 (no result: HCV inh)
C[C@@H]1CN([C@H](C)CO)C(=O)c2cc(NC(=O)Nc3ccc(F)cc3)ccc2O[C@@H](C)CCCCO[C@H]1CN(C)Cc1ccc(C(=O)O)cc1	none (no result: HCV inh)
CCN(CC)Cc1c(NC(=O)c2ccc(OC)cc2)sc2c1CCCC2	HCMV inh -90 (no result: HCV inh)
O=C(CN1CCCC1)N/N=C/c1c(O)ccc2ccccc12	HCV inh 7.9µM (no result: VACV mCherry inh, VACV Venus inh)
COc1cc(NC(=O)C2CCN(c3nc4ccccc4nc3C(F)(F)F)CC2)cc(OC)c1	none (no result: HCV inh)
CCOC(=O)[C@]12Cc3cc(Cl)ccc3[C@H]1N(C)C(=O)c1ccccc12	FMDV inh inconclusive (no result: HCV inh)
COc1ccc(Cn2c(C(=O)O)c(CNCCc3cc(OC)ccc3OC)c3ccc(C)cc32)cc1	HCMV inh -105 (no result: HCV inh)
Cc1ccc(-c2cc(-c3ccc(F)cc3)n[nH]2)c(O)c1	VACV Venus inh inconclusive, HCV inh 13µM
Cc1ccc(S(=O)(=O)N2CCN(C(=O)C3CCN(C(=O)c4ccc(F)cc4)CC3)CC2)c(C)c1	FMDV inh inconclusive, HCV inh 11µM
COc1ccc(C2c3ccc4ccccc4c3Oc3ncn(CCO)c(=N)c32)cc1 (centres undefined)	HCV inh inconclusive (no result: HCMV inh)
O=C(NCCN1CCCC1)c1ccc(Cn2c(=S)[nH]c3cc4c(cc3c2=O)OCO4)cc1	HCV inh inconclusive (no result: VACV mCherry inh, VACV Venus inh)
COc1ccccc1C1CN(Cc2cn(C)nc2C)Cc2ccccc2O1 (centres undefined)	none (no result: HCMV inh, HCV inh)
Oc1ccccc1N=Nc1ccccc1O	VACV mCherry inh inconclusive, HCMV inh -99.4, VACV Venus inh inconclusive, HCV inh 0.891µM
CC(=O)Nc1ccc(SCC(=O)c2cc(C)n(Cc3cccs3)c2C)cc1	FMDV inh 22µM, HCMV inh -77
FC(F)(F)c1cccc(-c2n[nH]c3ccnc(-c4ccsc4)c23)c1	HCMV inh -60 (no result: FMDV inh, VACV mCherry inh, VACV Venus inh, HCV inh)
Cc1ccc(C2c3c(-c4cc(C)ccc4O)n[nH]c3C(=O)N2Cc2ccco2)cc1 (centres undefined)	VACV Venus inh inconclusive (no result: HCV inh)
COc1cc(OC)cc(C(=O)Nc2nc(-c3nnn(-c4ccc(C)cc4)c3C)ns2)c1	FMDV inh inconclusive, VACV mCherry inh inconclusive, HCMV inh -106, VACV Venus inh inconclusive (no result: HCV inh)
CCN1CCN(c2ccc(NC(=O)c3ccc([N+](=O)[O-])o3)cc2Cl)CC1	VACV mCherry inh 11µM, HCMV inh -96, VACV Venus inh inconclusive, HCV inh inconclusive
CC(=O)c1ccc(OCC(O)CN2CCN(CC(O)COc3ccc(C(C)=O)cc3)CC2)cc1 (centres undefined)	none (no result: VACV mCherry inh)
Cc1c(OCC(=O)NC2CCN(Cc3ccccc3)CC2)ccc2c3c(c(=O)oc12)CCC3	none (no result: VACV mCherry inh, VACV Venus inh)
CCOC(=O)c1cccc(N2C(N)=NC(N)=NC2(C)C)c1	HCMV inh inconclusive (no result: VACV mCherry inh)
Cc1ccccc1NC(=O)C(C)OC(=O)C1CC(=O)N(Cc2ccco2)C1 (centres undefined)	HCMV inh -102 (no result: VACV mCherry inh, VACV Venus inh)
CCCCOC(=O)/C=C\C(=O)NC(N)=O	FMDV inh 28.2µM, VACV mCherry inh inconclusive, HCV inh inconclusive
CC(C)N(Cc1ccccc1)C(=O)COC(=O)c1ccc2c(c1)OCCO2	none
CCOC(=O)Cn1cnc2c(nnn2-c2ccc(OC)cc2)c1=O	none (no result: VACV mCherry inh, VACV Venus inh)
COc1ccc(C2=NCC(C)n3nc4cc(C(F)(F)F)ccc4c32)cc1 (centres undefined)	none (no result: FMDV inh, VACV mCherry inh, VACV Venus inh, HCV inh)
CC(=O)Nc1ccc(CN2C(=O)C(C)(C)ON=C2c2ccc(NC(C)=O)cc2)cc1	none (no result: HCV inh)
CCc1ccc(C=C2SC(=S)N(CCCC(=O)Nc3ccc(C(=O)O)cc3)C2=O)cc1	HCMV inh inconclusive (no result: HCV inh)
O=C(N/N=C(\c1ccccc1)c1cccnc1)c1cccc(F)c1	FMDV inh inconclusive, VACV mCherry inh 3.2µM, HCMV inh -112, VACV Venus inh inconclusive, HCV inh inconclusive
CC1CCc2c(sc3ncnc(NCCCOC(C)C)c23)C1 (centres undefined)	FMDV inh inconclusive, HCV inh 10µM
CCC1NC(=O)c2cc3ccccc3cc2-n2c1nc1cc(C)cc(C)c1c2=O (centres undefined)	none (no result: HCV inh)
CN(C)C(=S)SSC(=S)N(C)C	HCMV inh -98.5
Cc1ccc2oc(=O)c3cc(C(=O)Nc4ccc(F)cc4F)sc3c2c1	none (no result: HCV inh)
CC(C)N(Cc1nc(-c2ccccc2)no1)C(=O)c1ccc(Cl)cc1	HCMV inh -89.3, HCV inh inconclusive
Cc1ccc2c(c1)-c1nc(-c3ccc4c(c3)NC(=O)CO4)cc(-c3ccc(Cl)cc3)c1CO2	none (no result: HCV inh)
Cc1c(C(c2ccc(F)cc2)c2c(C)n(C)n(-c3ccccc3)c2=O)c(=O)n(-c2ccccc2)n1C	none (no result: VACV mCherry inh, VACV Venus inh)
Cc1c(CCNS(=O)(=O)c2ccccc2)sc2nc(-c3ccc(Cl)cc3)nn12	VACV mCherry inh inconclusive, HCMV inh -75, VACV Venus inh inconclusive (no result: HCV inh)
C=Cc1ccc(Cn2c(C(=O)O)c(CNCc3ccc(F)cc3)c3ccc(C)cc32)cc1	FMDV inh inconclusive, VACV mCherry inh inconclusive, HCMV inh -91, VACV Venus inh inconclusive (no result: HCV inh)
Cc1oc2ncn(C)c(=O)c2c1C(=O)N(C)c1ccccc1F	none (no result: HCV inh)
COc1cc(C(O)CO)ccc1O (centres undefined)	none
CC(C)=C(NC(=O)c1ccccc1)C(=O)Nc1cccc(C)c1	none (no result: VACV mCherry inh, VACV Venus inh)
Cc1ccc(C(=O)N2CCN(c3ccc(NC(=O)c4ccc5c(c4)OCCO5)cc3)CC2)cc1	FMDV inh 14µM, HCV inh 2.8µM
CC(=O)Cc1nsc(NC(=O)c2ccccc2)n1	HCMV inh -64 (no result: VACV mCherry inh)
